This is a sample that favours compounds with a hit; in the whole collection about 5.7% have one here.
hcDAF12 agonist = H. contortus DAF-12 nuclear receptor activators, primary screen, cell-based, luminescence, HEK293, lit1-tk-luc reporter. HEK293 hcDAF-12 lit1-tk-luc reporter; 0% DMSO, 100% Δ7-dafachronic acid. activation, % at 6.8 µM. 370,000 tested, 1.4% active. AID 652067, 2013;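 active means activation above the mean of all tested compounds plus 3 SD, cut at about 5.5% in these data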;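 further: 100% = response to 3 µM Δ7-dafachronic acid high control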
DAX1 inh-1 = DAX1 (NR0B1) inhibitors, primary screen, cell-based, HEK293, Gal4-DAX1, luciferase luminescence. 340,000 tested, 0.99% active. HEK293 Gal4-DAX1 luciferase reporter. inhibition, % at 6.75 µM. Nuclear receptor subfamily 0 group B member 1 (Homo sapiens), P51843;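 active means inhibition above the mean over all tested compounds plus 3 SD, cut at about 4.2% in these data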;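 further: 0% = DAX1-transfected cells with DMSO and 100% = empty-vector control cells with DMSO; inhibition shows as a rise in luminescence from relieved DAX1 repression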
AHR act = AHR activators, primary screen, cell-based, luminescence, luciferase reporter, human; 320,000 tested, 2.5% active; AHR-responsive luciferase reporter cells; activation, % at 5 µM; AID 2796, 2010; Aryl hydrocarbon receptor (Homo sapiens), P35869; in the data active means activation above about 47%;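 further: 0% = vehicle wells and 100% = reference agonist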
Target sequence (P35869 whole entry, looked up): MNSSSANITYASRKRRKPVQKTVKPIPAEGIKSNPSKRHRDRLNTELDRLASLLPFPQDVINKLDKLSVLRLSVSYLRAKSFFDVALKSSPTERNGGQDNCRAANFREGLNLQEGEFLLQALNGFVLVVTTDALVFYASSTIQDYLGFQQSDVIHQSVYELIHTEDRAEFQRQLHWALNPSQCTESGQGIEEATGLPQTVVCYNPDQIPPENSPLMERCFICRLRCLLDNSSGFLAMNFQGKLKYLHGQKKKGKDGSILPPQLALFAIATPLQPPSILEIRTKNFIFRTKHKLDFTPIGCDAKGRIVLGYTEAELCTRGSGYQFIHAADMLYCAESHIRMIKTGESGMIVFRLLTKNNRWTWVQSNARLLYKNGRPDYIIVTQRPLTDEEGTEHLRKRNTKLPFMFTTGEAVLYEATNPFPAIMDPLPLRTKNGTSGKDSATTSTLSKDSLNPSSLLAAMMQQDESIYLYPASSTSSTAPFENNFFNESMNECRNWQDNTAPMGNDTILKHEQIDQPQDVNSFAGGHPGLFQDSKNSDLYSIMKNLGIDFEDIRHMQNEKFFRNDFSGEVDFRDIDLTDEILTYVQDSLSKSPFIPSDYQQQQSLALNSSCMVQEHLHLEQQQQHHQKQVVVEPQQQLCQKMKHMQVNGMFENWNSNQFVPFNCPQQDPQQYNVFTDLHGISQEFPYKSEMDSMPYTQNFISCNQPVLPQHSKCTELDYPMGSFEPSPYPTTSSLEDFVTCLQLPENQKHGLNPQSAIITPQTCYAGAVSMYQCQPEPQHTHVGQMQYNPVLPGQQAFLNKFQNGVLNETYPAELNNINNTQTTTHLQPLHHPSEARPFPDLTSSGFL
ssDAF12 agonist = S. stercoralis DAF-12 nuclear receptor activators, primary screen, cell-based, luminescence, HEK293, GRIP1 co-expression, lit1-tk-luc; Nuclear hormone receptor DAF-12 (Strongyloides stercoralis); HEK293 ssDAF-12/GRIP1 lit1-tk-luc reporter; % of 3 µM dafachronic acid response; activation, % at 6.8 µM; 370,000 tested, 1% active; AID 652126, 2013;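 active means activation above the mean over all tested compounds plus 3 SD, cut at about 0.9% in these data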;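 further: 0% = DMSO-only wells and 100% = 3 µM delta7-dafachronic acid wells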
hgDAF12 agonist = H. glycines DAF-12 receptor agonists, primary screen, cell-based, luminescence, HEK293, GAL4 fusion, UAS-luciferase | HEK293 GAL4-hgDAF12 UAS-luciferase reporter, agonist luminescence; normalized to butyrate control | AID 687014, 2013 | activation, % at 6.8 µM | 370,000 tested, 1.8% active;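 active means activation above a cutoff set at the mean of all screened compounds plus 3 SD, cut at about 10% in these data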;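 further: 0% = DMSO wells and 100% = sodium butyrate wells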
DAX1 inh-2 = DAX1 (NR0B1) inhibitors on StAR promoter, primary screen, cell-based, luminescence, SF-1 (NR5A1), full-length DAX-1. HEK293T StAR-luciferase reporter, SF-1/DAX-1 repression relief. inhibition, % at 6.8 µM. 370,000 tested, 1.1% active. AID 652010, 2013;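 active means inhibition above the mean over all tested compounds plus 3 SD, cut at about 3.6% in these data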;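 further: 0% = DAX-1 cells with DMSO and 100% = cells lacking DAX-1 with DMSO; higher inhibition means more luminescence from relief of DAX-1 repression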
LXRb hcDAF ctr = LXR agonists, Gal4 luciferase reporter, confirmation, counter-screen for hcDAF-12 agonist project, cell-based, luminescence, HEK293, H. contortus campaign; AID 743027, 2013; activation, % at 6.8 µM; 3,400 tested, under 10 active; HEK293 Gal4-LXR tk-luc reporter, 24 h; normalized: DMSO 0%, positive control 100%; shares compounds with hcDAF12 agonist;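 active means mean percent activation of the reporter above a cutoff set as the average over tested compounds plus their standard deviation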
hcDAF12 ag = H. contortus DAF-12 receptor agonists, confirmation, cell-based, luminescence, HEK293, lit1-tk-luc, triplicate | 3,400 tested, 61% active | shares compounds with hcDAF12 agonist | HEK293 hcDAF-12 lit1-tk-luc reporter; % of Δ7-dafachronic acid response | activation, % at 6.8 µM | AID 743032, 2013;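 active means mean activation across triplicate tests above the threshold derived from the earlier primary screen, cut at about 5.5% in these data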;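 further: 0% = DMSO only wells and 100% = 3 µM Δ7-dafachronic acid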
Numbers without * were called inactive; . = not tested or not shown.

SMILES	hcDAF12 agonist	DAX1 inh-1	AHR act	ssDAF12 agonist	hgDAF12 agonist	DAX1 inh-2	LXRb hcDAF ctr	hcDAF12 ag
N/C(=N\OC(=O)c1ccccc1Cl)c1ccccn1	7.0*	-4	52*	0	-2	3	2	11*
CCOc1ccc(/C=N/NS(=O)(=O)c2ccc(C)cc2)cc1OC	-2	1	.	0	-2	0	.	.
CCCCc1ccc(NC(=O)NCc2ccccn2)cc1	4	0	6	-1	0	0	.	.
O=C(O)c1ccc2c(=O)n3c(nc2c1)/C(=C/c1ccc(C(F)(F)F)cc1)CC3	7.0*	-1	0	-1	1	0	0	1
O=C(NCCc1ccccc1)c1oc2ccccc2c1COc1ccccc1	-3	1	4	-2	2	0	.	.
N/C(=N\OC(=O)c1cccc2ccccc12)c1ccncc1	7.5*	3	67*	2.3*	4	0	0	4
CC(/C=C/c1ccco1)=N\NC(=O)c1cccc(Cl)c1	3	1	8	0	6	1	.	.
O=C(O)CCCN(Cc1cccc(Br)c1)S(=O)(=O)c1ccc(Br)cc1	-1	-1	4	-1	-1	0	.	.
CCCn1c(N)c(C(=O)COC(=O)c2cccc(S(=O)(=O)N3CCOCC3)c2)c(=O)[nH]c1=O	-1	0	1	-1	0	0	.	.
O=C(/C=C/c1ccccc1O)c1ccccc1	0	1	.	-1	3	-1	.	.
Cc1ccc(-c2cc(-c3n[nH]c(=S)o3)c3ccccc3n2)cc1	-2	1	5	-2	-2	0	.	.
O=c1oc(Nc2cccc(F)c2)nc2ccccc12	3	0	3	0	8	2	.	.
O=C(CSc1nc2ccccc2[nH]1)N=Nc1c(O)[nH]c2ccccc12	9.1*	1	53*	0	3	0	0	2
CCn1c2ccccc2c2nnc(SCCN3CCCCC3)nc21	2	1	9	-1	0	0	.	.
O=C(N/N=C/c1c[nH]c2ccccc12)c1ccn[nH]1	9.9*	1	32	0	12*	1	0	3
CCc1nc2ccc(C(=O)Nc3cccc(OCC(=O)N(C)C)c3)cn2c1N(C)Cc1ccc(N(C)C)cc1	-1	.	.	-1	5	-2	.	.
CN(C)C(=O)C(=O)c1c(-c2ccccc2)cc2ccccn12	-2	1	-4	-1	-4	1	.	.
Cc1cccc(C)c1-n1c(C)cc(/C=C2\NC(=O)NC2=O)c1C	1	0	15	-2	-2	0	.	.
CC(CCN1CCC(C(O)(c2ccccc2)c2ccccc2)CC1)Oc1cccc(F)c1 (configuration not stated)	11*	.	.	0	1	0	0	2
Cc1ccc(SC[C@H](CC(C)C)N2CCN(CCc3ccccc3)CCC2=O)cc1	0	1	.	-1	0	0	.	.
O=C(NNc1nc2ccccc2o1)c1ccccc1	8.2*	.	-6	0	11*	2	1	4
Cc1ccc(-c2nc(-c3ccccc3)no2)cc1	6.8*	2	-10	0	13*	3.9*	1	8.5*
Cc1nn(-c2ccccc2)c2sc(C(=O)N3CCN(Cc4ccccc4)CC3)cc12	1	.	.	-1	2	1	.	.
O=C(O)C(C/C(=N/O)c1ccc(Br)cc1)P(=O)(c1ccccc1)c1ccccc1 (configuration not stated)	0	-2	1	-1	-3	0	.	.
O=C1CSC(=S)N1/N=C/c1cccnc1	-1	2	7	0	0	1	.	.
SMILES	hcDAF12 agonist	DAX1 inh-1	AHR act	ssDAF12 agonist	hgDAF12 agonist	DAX1 inh-2	LXRb hcDAF ctr	hcDAF12 ag
CN(C)c1ccc(N=Cc2nc(-c3ccccc3)oc2OC(=O)c2cccc(Br)c2)cc1	6.7*	1	23	2.1*	7	3	0	1
c1ccc(-c2c[nH]c3ccc(OCc4ccc5ccccc5n4)c(-c4ccccc4)c23)cc1	7.4*	.	.	0	6	0	0	3
Cc1c(C(=O)Nc2ccccn2)oc2c(Cl)cccc12	8.8*	4	74*	2.0*	2	0	0	6.5*
CC(C)(C)OC(=O)N/N=C/c1c[nH]c2ccccc12	11*	0	21	1.4*	12*	1	0	6.6*
CCCNC(=O)C1CC(=O)N(c2ccc(OCC(=O)Nc3cc(C)cc(C)c3)cc2)C1 (configuration not stated)	-1	3	1	-2	1	1	.	.
CN(C)c1oc(/C=C/c2ccccc2)nc1C#N	6.7*	2	50*	0	8	2	1	6
COC(=O)c1ccc(NC(=O)CSc2nnc(-c3ccncc3)n2N)cc1	0	0	2	-2	2	-1	.	.
O=c1c2cc(F)ccc2[nH]c(=S)n1CCCN1CCOCC1	11*	4	-1	-2	-2	0	0	-1
Cc1nc2ccc(Cl)cc2nc(C)/c1=N\O	7.7*	5.3*	58*	1.0*	11*	2	0	6.3*

Compound activity from PubChem BioAssay.
